We go through five molecules from PubChem BioAssay AID651858 (Broad Institute, 2012).

Some of the results follow. Unmarked numbers belong to inactive results.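 How the source made its calls: active means at highest dose tested, delta Tm positive; inactive means the rest.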

The assay in a line: dye-only thermal melt shift artefacts – biochemical, thermal shift counterscreen, cherry-pick, artefact control for Keap1-Nrf2 interaction inhibitor project, dose response (AID 651858). Particulars: Sypro Orange dye-only thermal melt, no protein, top dose 50 µM, active compounds read high.

On to `CCCC(=O)Nc1ccc(C(=O)NCCCn2ccnc2)cc1`, for which the delta Tm was -28 °C. `COc1ccc(C2c3ccc(O)cc3Oc3ncn(CCCO)c(=N)c32)cc1OC` (stereo not given): the delta Tm is -26.7 °C. For `Nc1ccc2nc3c(=O)[nH]c(=S)[nH]c3nc2c1` the value was -27.3 °C; for `O=C(Nc1ccccn1)C1CCN(S(=O)(=O)c2ccc3c(c2)OCCO3)CC1`, -21.3 °C; for `CCCC1OC23CCCCC2C(C#N)(C#N)C1(C#N)C(=N)O3` (stereo not given), -28.4 °C.
